Screen size: about 320,000 compounds; about 8,000 (2.5%) were called active. No stated cut-off is given here; in the data, active means activation above about 47%; inactive means the rest. The list comes from a sample in which actives are over-represented; it also holds similar structures and randomly drawn compounds.
biological target: Aryl hydrocarbon receptor (Homo sapiens) (UniProt P35869); assay: AHR activators, primary screen, cell-based, luminescence, luciferase reporter, human (AID 2796); conditions: AHR-responsive luciferase reporter cells, at 5 µM, hits give high values;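 further: 0% = vehicle wells and 100% = reference agonist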
Sequence (P35869 whole entry, looked up): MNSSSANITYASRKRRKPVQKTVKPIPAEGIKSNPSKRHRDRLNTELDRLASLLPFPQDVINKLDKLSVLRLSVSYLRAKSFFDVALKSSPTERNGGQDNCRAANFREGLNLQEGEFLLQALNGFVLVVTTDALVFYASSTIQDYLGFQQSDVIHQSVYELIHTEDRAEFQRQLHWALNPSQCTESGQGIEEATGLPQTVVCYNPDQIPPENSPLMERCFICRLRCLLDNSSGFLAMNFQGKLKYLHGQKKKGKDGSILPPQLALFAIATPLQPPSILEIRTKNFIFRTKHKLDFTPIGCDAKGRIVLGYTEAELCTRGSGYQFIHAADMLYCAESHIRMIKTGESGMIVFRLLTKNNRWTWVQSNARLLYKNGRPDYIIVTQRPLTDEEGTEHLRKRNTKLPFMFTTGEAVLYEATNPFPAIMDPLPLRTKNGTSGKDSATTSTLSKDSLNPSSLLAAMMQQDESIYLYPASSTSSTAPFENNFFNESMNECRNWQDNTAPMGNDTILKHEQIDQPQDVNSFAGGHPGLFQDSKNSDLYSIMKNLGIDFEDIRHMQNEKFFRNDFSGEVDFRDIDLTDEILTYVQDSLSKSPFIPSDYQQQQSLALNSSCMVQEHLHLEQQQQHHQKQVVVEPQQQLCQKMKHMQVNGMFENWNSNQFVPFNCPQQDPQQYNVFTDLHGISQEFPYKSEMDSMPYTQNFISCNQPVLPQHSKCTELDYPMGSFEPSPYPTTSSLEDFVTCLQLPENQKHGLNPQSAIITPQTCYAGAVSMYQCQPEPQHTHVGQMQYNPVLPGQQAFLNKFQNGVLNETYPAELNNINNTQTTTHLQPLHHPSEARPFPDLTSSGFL

activation, inactive:
Cc1nc(-c2ccc([N+](=O)[O-])cc2)c(-c2ccccc2)o1 1.84%
CC(C)NC(=O)COCc1cc(-c2ccc3c(c2)OCO3)on1 14.2%
O=C(c1cc(C(=O)N2CCN(c3ccc(F)cc3)CC2)cc([N+](=O)[O-])c1)N1CCN(c2ccc(F)cc2)CC1 3.86%
CCC1C(=O)c2ccccc2N(C)C1=O (stereo not given) 9.44%
COC(=O)c1sccc1NC(=O)COc1ccc(Cl)cc1 3.07%
COc1ccccc1CCNC(=O)CSc1nnc2ccc(-c3cccnc3)nn12 16.4%
Cc1ccc2nc(Nc3ccccc3)cc(C)c2c1 26.6%
Cc1c(CN2CC[C@@H](N3CCN(c4ccccn4)CC3)[C@H](O)C2)[nH]c2ccc(F)cc12 2.27%
Cc1cccc(NC(=O)c2cc(N3C(=O)CCC3=O)ccc2Cl)n1 -0.56%
CCOc1ccc(NS(=O)(=O)c2ccc(Cl)c(C(=O)N(C)Cc3cccnc3)c2)cc1 -0.23%
Cc1nc(-c2ccc(Cl)cc2)sc1C(=O)NN 10.3%
O=C(NCCc1ccccn1)c1nc(Cn2cc([N+](=O)[O-])cn2)no1 0.9%
O=[N+]([O-])c1cc(S(=O)(=O)NCCc2ccccn2)ccc1Cl -0.28%
Cc1ccc(C2CCN(C(=S)Nc3cccc(Cl)c3)C2)cc1 (stereo not given) 0.22%
CCN1/C(=C\c2ccc3ccccc3[n+]2CC)Sc2cc(C)ccc21 -7.56%
CN(C)c1ccnc2sc(C(=O)c3ccccc3)c(N)c12 15.9%
CCN(CCCNC(=O)CSc1cc(=O)n(C)c2cc(Cl)ccc12)Cc1ccccc1 -0.33%
Fc1ccc(Nc2nnns2)cc1 -0.19%
O=C(O)CCCCCNc1ncnc2ccc(Br)cc12 4.84%
COc1ccccc1-c1cnn2c(N3CCOCC3)cc(C)nc12 34.4%
CN(C)CCN(C(=O)C1CCCCC1)c1nc2cc3c(cc2s1)OCO3 4.17%
C=CCn1c(CCNC(=O)c2cccs2)n[nH]c1=S -2.49%
CC1CN(c2nc(-c3ccccc3)nnc2-c2ccccc2)CC(C)O1 (stereo not given) 10.3%
CCCCc1ccc(NS(=O)(=O)c2cccc(C(=O)N3CCCN(C)CC3)c2)cc1 -1.46%
O=C(CCS(=O)(=O)Cc1ccccc1)Nc1ccc2c(c1)OCCO2 3.19%
O=C(Nc1nnc(Cc2ccc(Cl)cc2)s1)c1cccnc1 3.47%
O=C(Nc1ccc(NC(=O)c2ccco2)c(Cl)c1)c1cccc([N+](=O)[O-])c1 2.52%
CCOC(=O)c1c(C)n(C)c2ccc(OC)c(NC(=O)CN3CCC4(CC3)OCCO4)c12 0.77%
CN(C)S(=O)(=O)c1ccc(NC(=O)COC(=O)c2n[nH]c3ccccc23)cc1 6.56%
O=c1c2c(nc3cc(-c4cccc(Cl)c4)[nH]n13)CCCC2 5.09%
O=C(N/N=C/c1ccc2c(c1)OCO2)C(=O)N1CCCC1 38.1%
CC(C)C(C(=O)NC1CCCCC1)N(CC1CCCO1)C(=O)CNS(=O)(=O)c1ccc(F)cc1 (stereo not given) -1.33%
N#Cc1nc(COc2ccc(-c3ccccc3)cc2)oc1NCc1cccnc1 -4.66%
CCC(=O)Nc1nc2ccccc2n1Cc1ccccc1C 2.17%
O=C(CCCOc1ccccc1)NCc1ccco1 1.62%
CCOC(=O)N1CCC(Nc2c(NCCCN3CCN(c4ccc(OC)cc4)CC3)c(=O)c2=O)CC1 1.99%
COc1ccc2cc(C(=O)O)n(CC(=O)c3ccccc3)c2c1 18.9%
O=C(Cn1nc(CNc2ccc(Cl)cc2)[n+]2c1CCCCC2)c1ccc(Cl)cc1 28.6%
COC(=O)C1=C(C)N(C(C)c2ccccc2)C(=O)/C1=C\c1ccco1 (stereo not given) 1.2%
COc1ccccc1N=Cc1c(O)c2ccccc2oc1=O 4.13%
Cc1c2cnn(CC(=O)NCc3ccccn3)c(=O)c2c(C)n1Cc1ccc(Cl)cc1 1.4%
CCOCC(=O)Nc1cc(OC)c(Cl)cc1OC 19.9%
O=C1CCc2cc(S(=O)(=O)Nc3ccc(C(F)(F)F)cc3)cc3c2N1CC3 -2.33%
Cc1ccc(Cl)cc1NC(=O)C1CCN(S(C)(=O)=O)CC1 7.96%
c1ccc(-n2nc3ccccc3n2)cc1 -5.11%
COCCN(CCOC)S(=O)(=O)c1ccc(C(=O)Nc2nc3c(s2)CCc2ccccc2-3)cc1 11.6%
NC(=O)C1CCN(C(=O)COc2ccc3c4c(c(=O)oc3c2)CCC4)CC1 -1.05%
COc1ccc(C(=O)N(C)CC(O)c2ccccc2)cc1OC1CCN(C(C)=O)CC1 (stereo not given) 2.56%
COc1ccc2oc(=O)cc(-c3cc4ccccc4o3)c2c1 18.4%
CCCCn1c(N)c(N(Cc2ccccc2OC)C(=O)COc2cc(C)ccc2Cl)c(=O)[nH]c1=O 4.71%
CCSc1ccccc1C(=O)NCc1ccc(OC)cc1 -0.68%

activation, active:
CCOc1ccc(OCC)c(NC(=O)CN(C)S(=O)(=O)c2cccc3nsnc23)c1 53.7%
Cn1c(NC(=O)c2ccccc2)nc2ccccc21 76.5%
O=C(CSc1ccccn1)Nc1nc2c(ccc3ccccc32)s1 96.3%
O=C1/C(=C\Nc2ccccc2)CCN1c1ncccn1 66.5%
CCOC(=O)N1CCN(C(=O)c2cc3c(-c4ccc(Cl)cc4)nn(C)c3s2)CC1 89.2%
COc1cc2ccccc2cc1C(=O)Nc1ccc(N2CCOCC2)cc1 95.9%
CCC(=O)NC(=S)Nc1ccc(NC(=O)c2ccco2)c(Cl)c1 84.6%
NNc1nc2c(Cl)cccc2s1 115%
COc1cc(NC(=O)COC(=O)CSc2ccc3ccccc3c2)c(C)cc1[N+](=O)[O-] 60%
C=CCNC(=S)NNC(=O)c1cc(Cl)ccc1OC 52.7%
COc1c(Cl)cc(C(=O)Nc2ccc(Cl)cn2)cc1Cl 67.2%
CSc1ccccc1-c1nnc(-c2ccc(Cl)cc2)o1 52.9%
COCCNc1nc(-c2ccccc2)nc2c1oc1ccccc12 88.9%
CCCCC(=O)Nc1ccc(C(=O)Nc2cc(C(F)(F)F)ccc2Cl)cc1 140%
